# Results as given in the supplement of paper PMC10849652.
# Of roughly 8,800 targets only a part is listed; those with a hit were picked by preference. About 0.5% of all pairs of compound and target were hits. A number with no mark means an inactive call.
# How the values were obtained:
# Assay in all cases: log2 fold change, soluble protein after heating vs DMSO (PISA); higher = thermal stabilisation; K562 lysate, 10 uM; active = over 0.2 and 3.5 SD of the protein, either way, in both replicates (recomputed)
# alvocidib = compound: CN1CC[C@H](c2c(O)cc(O)c3c(=O)cc(-c4ccccc4Cl)oc23)[C@H](O)C1 [alvocidib]
# Procedure, shortened: (§1)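 Pellets of K562 cells were dounce-homogenised in PBS pH 7.4 with 1 mM MgCl2, and the crude extract was held at 1 mg/mL protein for a 30 min treatment with 10 μM compound. Aliquots were heated for 3 min over 48°C-58°C and pooled before NP-40 was added to 0.5% at 4°C. The supernatant from 21,000xg for 90 min was quantified by TMTpro 16plex LC-MS/MS with channel sums equalised. Values are reported from duplicates as log-two fold change in thermal stability relative to solvent controls.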
# Tubastatin A = compound: CN1CCc2c(c3ccccc3n2Cc2ccc(C(=O)NO)cc2)C1 [Tubastatin A]
# Procedure, shortened: as §1
# [1] = compound: CNC(=O)C1=CC=CC=C1NC2=NC(=NC=C2Cl)NC3=C(C=C(C=C3)N4CCOCC4)OC
# Procedure, shortened: as §1
# defactinib = compound: CNC(=O)c1ccc(Nc2ncc(C(F)(F)F)c(NCc3nccnc3N(C)S(C)(=O)=O)n2)cc1 [defactinib]
# Procedure, shortened: as §1
# [2] = compound: CNc1nc(-c2ccc3c(N)n[nH]c3c2)cc(N2C[C@@H](C(=O)NC3CCCCC3)CC[C@H]2C)n1
# Procedure, shortened: as §1
# encorafenib = compound: COC(=O)N[C@@H](C)CNc1nccc(-c2cn(C(C)C)nc2-c2cc(Cl)cc(NS(C)(=O)=O)c2F)n1 [encorafenib]
# Procedure, shortened: as §1
# [3] = compound: COC(=O)[C@H](CCSC)NC(=O)C1=C(C=C(C=C1)NC[C@H](CS)N)C2=CC=CC=C2
# Procedure, shortened: as §1
# alisertib = compound: COc1cc(Nc2ncc3c(n2)-c2ccc(Cl)cc2C(c2c(F)cccc2OC)=NC3)ccc1C(=O)O [alisertib]
# Procedure, shortened: as §1
# [4] = compound: COc1cc2nc(-c3cc(F)ccc3O)nc(N[C@@H]3CNC[C@H]3C(C)(C)O)c2cc1OC
# Procedure, shortened: as §1
# gefitinib = compound: COc1cc2ncnc(Nc3ccc(F)c(Cl)c3)c2cc1OCCCN1CCOCC1 [gefitinib]
# Procedure, shortened: as §1
# Chain of UniProt P13598 (P13598 whole entry, looked up): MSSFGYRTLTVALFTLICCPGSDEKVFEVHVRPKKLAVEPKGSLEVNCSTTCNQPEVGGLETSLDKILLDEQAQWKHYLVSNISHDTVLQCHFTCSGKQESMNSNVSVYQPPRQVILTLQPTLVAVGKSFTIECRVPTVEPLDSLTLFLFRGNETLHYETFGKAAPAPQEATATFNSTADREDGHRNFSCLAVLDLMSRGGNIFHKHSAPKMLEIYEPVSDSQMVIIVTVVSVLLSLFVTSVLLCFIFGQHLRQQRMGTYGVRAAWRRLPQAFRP
# Chain of UniProt Q8WVV9 (Q8WVV9 whole entry, looked up): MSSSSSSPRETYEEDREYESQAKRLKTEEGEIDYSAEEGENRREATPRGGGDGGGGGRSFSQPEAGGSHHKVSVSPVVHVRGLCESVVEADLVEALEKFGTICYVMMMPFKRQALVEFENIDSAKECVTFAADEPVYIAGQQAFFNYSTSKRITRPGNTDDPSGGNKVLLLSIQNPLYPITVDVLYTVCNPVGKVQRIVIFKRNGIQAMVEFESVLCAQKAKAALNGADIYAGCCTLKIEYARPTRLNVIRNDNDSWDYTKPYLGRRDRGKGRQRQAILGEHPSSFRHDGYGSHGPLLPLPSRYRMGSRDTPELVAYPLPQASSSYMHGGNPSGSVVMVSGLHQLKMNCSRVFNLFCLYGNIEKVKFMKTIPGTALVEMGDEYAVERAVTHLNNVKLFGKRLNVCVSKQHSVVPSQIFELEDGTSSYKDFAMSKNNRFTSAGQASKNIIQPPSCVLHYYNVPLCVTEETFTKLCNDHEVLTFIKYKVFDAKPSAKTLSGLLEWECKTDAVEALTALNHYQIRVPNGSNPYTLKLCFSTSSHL
# Chain of UniProt Q9H4A6 (Q9H4A6 whole entry, looked up): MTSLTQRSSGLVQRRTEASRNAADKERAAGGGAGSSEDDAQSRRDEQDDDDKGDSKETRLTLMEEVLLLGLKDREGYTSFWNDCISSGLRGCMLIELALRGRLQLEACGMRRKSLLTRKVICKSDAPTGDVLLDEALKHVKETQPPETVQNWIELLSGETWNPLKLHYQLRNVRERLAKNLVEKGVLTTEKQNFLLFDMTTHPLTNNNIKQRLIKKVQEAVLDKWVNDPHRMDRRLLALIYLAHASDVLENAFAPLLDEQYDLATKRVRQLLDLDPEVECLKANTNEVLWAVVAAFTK
# Chain of UniProt Q9H9Y4 (Q9H9Y4 whole entry, looked up): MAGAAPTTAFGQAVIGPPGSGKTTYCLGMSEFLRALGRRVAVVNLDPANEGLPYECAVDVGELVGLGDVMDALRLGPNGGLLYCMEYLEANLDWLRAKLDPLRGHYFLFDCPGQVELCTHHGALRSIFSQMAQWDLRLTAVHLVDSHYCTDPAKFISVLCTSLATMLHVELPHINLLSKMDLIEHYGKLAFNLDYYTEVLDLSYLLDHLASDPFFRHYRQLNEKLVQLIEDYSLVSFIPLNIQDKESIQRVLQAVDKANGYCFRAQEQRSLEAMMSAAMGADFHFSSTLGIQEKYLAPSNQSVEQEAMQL
# Chain of UniProt Q9NWZ3 (Q9NWZ3 whole entry, looked up): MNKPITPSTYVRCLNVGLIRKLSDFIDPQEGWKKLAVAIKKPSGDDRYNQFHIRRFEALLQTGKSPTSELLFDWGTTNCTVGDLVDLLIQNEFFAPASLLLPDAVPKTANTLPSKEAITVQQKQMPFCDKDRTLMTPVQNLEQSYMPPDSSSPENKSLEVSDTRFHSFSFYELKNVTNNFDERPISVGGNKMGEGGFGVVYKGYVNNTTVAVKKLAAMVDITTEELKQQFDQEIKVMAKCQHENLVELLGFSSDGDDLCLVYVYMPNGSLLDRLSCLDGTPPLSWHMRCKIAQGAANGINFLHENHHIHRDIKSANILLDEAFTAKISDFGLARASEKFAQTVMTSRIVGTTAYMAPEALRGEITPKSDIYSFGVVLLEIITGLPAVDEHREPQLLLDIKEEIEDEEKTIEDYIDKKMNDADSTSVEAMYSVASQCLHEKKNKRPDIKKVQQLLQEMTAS
# Chain of UniProt Q49A26 (Q49A26 whole entry, looked up): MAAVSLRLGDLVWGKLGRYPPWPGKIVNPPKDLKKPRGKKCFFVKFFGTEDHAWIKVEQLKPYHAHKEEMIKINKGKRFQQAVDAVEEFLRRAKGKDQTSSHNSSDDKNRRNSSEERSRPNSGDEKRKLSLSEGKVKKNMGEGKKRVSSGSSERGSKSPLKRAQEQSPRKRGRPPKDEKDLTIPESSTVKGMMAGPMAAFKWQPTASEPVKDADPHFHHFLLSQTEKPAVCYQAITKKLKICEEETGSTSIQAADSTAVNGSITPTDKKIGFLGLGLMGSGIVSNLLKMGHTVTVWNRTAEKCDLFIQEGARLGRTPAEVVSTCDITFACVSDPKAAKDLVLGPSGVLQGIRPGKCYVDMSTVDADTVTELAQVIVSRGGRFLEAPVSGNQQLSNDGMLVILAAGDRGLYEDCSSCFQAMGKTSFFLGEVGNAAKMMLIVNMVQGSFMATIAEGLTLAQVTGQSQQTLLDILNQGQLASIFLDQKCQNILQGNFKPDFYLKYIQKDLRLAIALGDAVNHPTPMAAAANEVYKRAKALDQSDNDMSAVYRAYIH
# Chain of UniProt Q9BUJ2 (Q9BUJ2 whole entry, looked up): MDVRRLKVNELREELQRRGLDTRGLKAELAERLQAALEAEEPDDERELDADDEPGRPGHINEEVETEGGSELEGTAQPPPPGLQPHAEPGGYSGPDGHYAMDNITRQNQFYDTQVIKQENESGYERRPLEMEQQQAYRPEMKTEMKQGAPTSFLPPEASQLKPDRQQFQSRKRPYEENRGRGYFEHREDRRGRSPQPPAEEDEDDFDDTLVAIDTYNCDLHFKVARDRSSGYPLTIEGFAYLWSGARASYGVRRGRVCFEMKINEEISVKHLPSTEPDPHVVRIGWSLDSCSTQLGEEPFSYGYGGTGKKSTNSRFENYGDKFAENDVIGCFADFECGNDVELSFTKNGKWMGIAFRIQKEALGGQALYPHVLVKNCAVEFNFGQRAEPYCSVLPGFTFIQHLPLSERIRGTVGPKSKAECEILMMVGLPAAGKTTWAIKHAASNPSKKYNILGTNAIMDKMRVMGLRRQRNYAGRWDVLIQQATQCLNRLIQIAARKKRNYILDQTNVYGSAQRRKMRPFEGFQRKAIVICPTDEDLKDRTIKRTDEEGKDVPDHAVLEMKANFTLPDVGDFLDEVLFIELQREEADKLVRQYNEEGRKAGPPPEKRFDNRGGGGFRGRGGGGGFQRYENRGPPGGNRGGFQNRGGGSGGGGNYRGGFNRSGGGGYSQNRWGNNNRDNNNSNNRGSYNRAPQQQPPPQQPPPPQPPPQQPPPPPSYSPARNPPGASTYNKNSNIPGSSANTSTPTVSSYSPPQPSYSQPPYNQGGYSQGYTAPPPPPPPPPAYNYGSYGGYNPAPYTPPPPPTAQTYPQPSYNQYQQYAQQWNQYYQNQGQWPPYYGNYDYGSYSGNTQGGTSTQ
# Chain of UniProt P15104 (P15104 whole entry, looked up): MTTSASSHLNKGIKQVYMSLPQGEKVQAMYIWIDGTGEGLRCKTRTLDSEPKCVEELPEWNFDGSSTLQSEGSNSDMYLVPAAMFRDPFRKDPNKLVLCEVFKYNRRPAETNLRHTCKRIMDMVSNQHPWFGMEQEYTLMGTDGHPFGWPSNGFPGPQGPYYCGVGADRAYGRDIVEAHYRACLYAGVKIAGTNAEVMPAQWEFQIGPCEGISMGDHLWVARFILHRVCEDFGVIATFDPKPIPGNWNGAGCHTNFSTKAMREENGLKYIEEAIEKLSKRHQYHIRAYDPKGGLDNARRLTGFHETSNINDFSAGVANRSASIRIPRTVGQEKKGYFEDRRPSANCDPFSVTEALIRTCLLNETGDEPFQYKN
# Chain of UniProt Q9BVP2 (Q9BVP2 whole entry, looked up): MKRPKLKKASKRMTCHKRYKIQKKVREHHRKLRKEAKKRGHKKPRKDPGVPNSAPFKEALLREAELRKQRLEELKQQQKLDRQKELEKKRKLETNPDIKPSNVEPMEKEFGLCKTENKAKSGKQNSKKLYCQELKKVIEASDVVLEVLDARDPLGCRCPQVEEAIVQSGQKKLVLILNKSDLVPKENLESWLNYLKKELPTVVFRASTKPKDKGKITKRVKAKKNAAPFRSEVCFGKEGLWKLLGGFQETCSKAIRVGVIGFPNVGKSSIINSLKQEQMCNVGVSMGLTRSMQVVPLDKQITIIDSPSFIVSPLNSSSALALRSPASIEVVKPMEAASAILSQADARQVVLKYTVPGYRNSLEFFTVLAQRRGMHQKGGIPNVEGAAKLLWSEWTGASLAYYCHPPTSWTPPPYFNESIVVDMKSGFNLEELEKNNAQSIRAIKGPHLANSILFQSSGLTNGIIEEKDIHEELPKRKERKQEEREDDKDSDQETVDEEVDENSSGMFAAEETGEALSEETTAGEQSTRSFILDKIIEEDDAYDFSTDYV
# Chain of UniProt P26583 (P26583 whole entry, looked up): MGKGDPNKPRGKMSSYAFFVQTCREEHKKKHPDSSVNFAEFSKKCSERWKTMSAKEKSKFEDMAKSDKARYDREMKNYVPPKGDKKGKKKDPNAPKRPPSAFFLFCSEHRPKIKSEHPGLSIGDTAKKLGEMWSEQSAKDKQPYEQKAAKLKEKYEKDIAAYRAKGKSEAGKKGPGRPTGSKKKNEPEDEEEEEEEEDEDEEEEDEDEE
# Chain of UniProt P04792 (P04792 whole entry, looked up): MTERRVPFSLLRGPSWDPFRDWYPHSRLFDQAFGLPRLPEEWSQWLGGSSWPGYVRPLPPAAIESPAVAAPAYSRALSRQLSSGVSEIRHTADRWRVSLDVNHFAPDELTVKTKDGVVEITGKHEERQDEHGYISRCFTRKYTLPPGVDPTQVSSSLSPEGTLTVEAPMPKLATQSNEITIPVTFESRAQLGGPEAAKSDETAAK
# Chain of UniProt Q16836 (Q16836 whole entry, looked up): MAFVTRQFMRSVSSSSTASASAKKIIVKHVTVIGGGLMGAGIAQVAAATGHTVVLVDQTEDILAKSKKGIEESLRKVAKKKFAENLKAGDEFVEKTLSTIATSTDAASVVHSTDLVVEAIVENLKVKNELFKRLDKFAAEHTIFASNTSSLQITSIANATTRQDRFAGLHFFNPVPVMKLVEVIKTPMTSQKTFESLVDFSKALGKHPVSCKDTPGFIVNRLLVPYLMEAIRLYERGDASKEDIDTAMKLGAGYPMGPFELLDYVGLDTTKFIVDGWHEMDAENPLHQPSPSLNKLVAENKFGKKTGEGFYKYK
Target,log2 fold change (alvocidib),log2 fold change (Tubastatin A),log2 fold change [1],log2 fold change (defactinib),log2 fold change [2],log2 fold change (encorafenib),log2 fold change [3],log2 fold change (alisertib),log2 fold change [4],log2 fold change (gefitinib)
HSPB1 (UniProt P04792),0.003,-0.023,-0.003,0,-0.036,-0.001,0.025,0.012,0.009,-0.012
HK1 isoform 2 (UniProt P19367),-0.001,-0.038,-0.009,0.001,-0.011,0.003,0.004,0.017,-0.007,-0.011
INTS10 (UniProt Q9NVR2),-0.009,-0.143,-0.033,0.016,-0.045,-0.017,0.043,-0.093,-0.097,0.049
GLYR1 (UniProt Q49A26),0.013,-0.007,-0.046,-0.084,-0.078,-0.001,0.074,-0.011,-0.046,-0.093
GNL3 (UniProt Q9BVP2),0.023,0.008,0.055,-0.002,0.038,0.014,0.252 (active),-0.006,0.033,-0.029
HADHB (UniProt P55084),-0.046,0.033,0.081,-0.065,-0.03,-0.058,0.072,-0.019,-0.019,0.022
ILK (UniProt Q13418),0.002,-0.084,-0.002,-0.026,-0.061,-0.032,0.038,0.007,-0.04,0.013
ICAM2 (UniProt P13598),0.078,0.017,0.032,0.039,-0.019,-0.026,-0.065,-0.016,0.009,-0.02
HNRNPLL (UniProt Q8WVV9),0.015,-0.164,0.021,0.035,-0.016,0.082,-0.07,-0.016,0.011,-0.052
GLUD2 (UniProt P49448),-0.029,0.12,0.053,0.061,0.02,0.066,0.115,-0.06,-0.021,0.036
IARS2 (UniProt Q9NSE4),0.072,0.021,-0.026,0.004,-0.003,-0.006,0.014,-0.013,-0.011,0.004
HSP90AA4P (UniProt Q58FG1),-0.228,0.052,-0.081,-0.213,-0.046,-0.022,0.123,-0.012,0.068,0.042
HNRNPUL1 (UniProt Q9BUJ2),0.006,0.01,-0.011,0.002,-0.027,0.003,-0.003,-0.012,0.007,-0.015
ISOC2 (UniProt Q96AB3),0.004,-0.017,0.076,0.121,-0.024,0.014,0.122,0.022,0.043,-0.045
IMPDH2 (UniProt P12268),0.026,-0.226 (active),0.013,0.03,0.017,0.021,-0.501 (active),0.029,-0.015,-0.023
HADH isoform 2 (UniProt Q16836),0.048,0.003,-0.024,0.061,0.09,-0.048,0.03,0.021,-0.002,0.042
GTPBP2 (UniProt Q9BX10),-0.001,-0.045,0.039,0.018,-0.037,0.002,0.079,0.034,-0.07,0.058
HMBOX1 isoform 5 (UniProt Q6NT76),-0.078,-0.003,-0.005,0.012,0.066,-0.037,-0.016,-0.156,0.02,-0.091
GRK2 (UniProt P25098),0.001,-0.08,0.068,0.106,0.044,0.001,0.086,-0.042,0.066,-0.041
IRAK4 (UniProt Q9NWZ3),0.01,-0.083,0.261 (active),0.145,-0.018,-0.032,0.032,0.006,0.111,0.045
GOLPH3 (UniProt Q9H4A6),0.001,-0.123,0.075,0.015,-0.1,0.051,-0.6 (active),-0.018,-0.024,-0.011
GLUL (UniProt P15104),0.011,0.015,0.034,0.027,-0.125,-0.002,0.029,0.002,-0.019,-0.004
GPN2 (UniProt Q9H9Y4),-0.034,-0.027,-0.004,0.112,-0.007,0.19,-0.038,0.008,-0.038,-0.001
HEATR6 (UniProt Q6AI08),0.03,-0.1,0.025,0.011,0.008,0.039,0.101,-0.028,-0.01,0.001
GSTZ1 (UniProt G3V4T6),-0.016,0.018,0.01,0.061,0.028,-0.045,0.35 (active),0.023,0.049,0.002
KBTBD4 isoform 2 (UniProt Q9NVX7),-0.064,-0.048,-0.016,0.024,0.193,0.048,-0.08,-0.098,-0.046,0.121
KHDRBS1 (UniProt Q07666),0.039,-0.045,0.017,-0.006,0.007,0.019,-0.139,-0.025,0.011,-0.01
KBTBD2 (UniProt Q8IY47),-0.073,0.167,-0.009,-0.013,-0.036,0.018,-0.362 (active),-0.053,-0.01,0.028
HMGB2 (UniProt P26583),0.134,0.027,0.023,0.003,0.016,-0.006,-0.081,-0.044,-0.022,-0.028
HNRNPD isoform 3 (UniProt Q14103),0.017,0.008,0.004,0.117,0.146,0.036,0.016,0.024,0.001,0.113
